Test results reported in PubChem BioAssay (NCI).
Compounds without any hit were thinned out: in the full panel of roughly 83,000, 20% have a hit.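 The test compound was applied at a single concentration to cells in 96-well plates for 48 hours, and percent growth was recorded.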 Values without a mark were called inactive. Activity calls are given as the source filed them. Rule for the calls: active = growth percent below 10; inactive = the rest.

Tests used:
Experiment in all cases: NCI-60 one-dose screen, 48 h (100 = growth as untreated, 0 = no growth, -100 = all killed)
Settings in all cases: 10 µM unless noted
[1] = tested on: SK-MEL-2 melanoma
[2] = tested on: EKVX NSCLC
[3] = tested on: SN12C renal
[4] = tested on: UO-31 renal
[5] = tested on: TK-10 renal
[6] = tested on: ACHN renal
[7] = tested on: CAKI-1 renal
[8] = tested on: CCRF-CEM leukemia
[9] = tested on: MOLT-4 leukemia
[10] = tested on: A498 renal

SMILES | growth [1] | growth [2] | growth [3] | growth [4] | growth [5] | growth [6] | growth [7] | growth [8] | growth [9] | growth [10]
O=C(/C=C/c1ccc(Cl)c(Cl)c1)Nc1ncc(Cc2ccc(Cl)c(Cl)c2)s1 | 79.2% | 69.8% | 83.7% | 63.5% | 95.8% | 42.6% | 53.9% | 71.3% | 54.8% | 
CCC(=C(c1ccc(OCCN(C)C)cc1)c1ccc(OCCN(C)C)cc1)c1ccc(Cl)cc1 | -41.8% (active) | 7.78% (active) | -33.2% (active) | -71.9% (active) | 60.2% | -78.5% (active) | -53.6% (active) | -50.8% (active) | -50.2% (active) | 
CCOC(=O)c1cnc2c(-c3ccc(Cl)c(Cl)c3)cnn2c1 | 83.9% | 81.3% | 95.7% | 80.2% | 117% | 104% | 67.2% | 68.4% | 62.3% | 
COc1ccc(C2CC(c3cccc(OCCCCOc4cccc(C5=NOC(c6ccc(OC)cc6)C5)c4)c3)=NO2)cc1 (stereo unspecified) | 103% | 102% | 95.3% | 79% | 104% | 104% | 89% | 72.8% | 92.2% | 
Cn1c(SCC(=O)c2ccc(Br)cc2)nc2ccccc2c1=O | 102% | 82.2% | 96.6% | 75.9% | 117% | 96.1% | 85.4% | 91.9% | 99% | 
O=C(CCCCCCNC(=O)C(O)(O)C(F)(F)F)Nc1ncc(-c2ccccc2)s1 | -23.3% (active) | 20.8% | 2.31% (active) | -27.9% (active) | -10.3% (active) | -53.1% (active) | -40.4% (active) | 22.5% | 5.09% (active) | 
C#Cc1cc(OC)c(C(=O)Nc2ccc(F)cc2C(=O)Nc2cccc(S(=O)(=O)C(F)(F)F)c2)cn1 | 45.1% | 13.9% | 17.1% | -85.1% (active) | 66.6% | -57.4% (active) | -11.4% (active) | -23.5% (active) |  | 
CC(=O)Nc1nc(C)c(-c2csc(Nc3ccccc3)n2)s1 | 18.8% | -0.417% (active) | 24.4% | 10.9% | 31.4% | 17.2% | 28.6% | 27.1% | 16.6% | 
CC(C)NC(=O)c1cc(-c2ccc(NC(=O)Nc3ccc(F)cc3)cc2)nc2cccnc12 | 120% | 102% | 103% | 92.8% | 110% | 103% | 95% | 112% | 133% | 
Brc1cccc(-c2cc(-c3cnc4c(c3)OCCO4)n[nH]2)c1 | 52.1% | 50.4% | 62.8% | 51% | 89.9% | 51.6% | 51.8% | 36.7% | 34.1% | 
Cc1ccc2c(n1)C(=O)C(Cl)=C(Nc1cccc(C)c1C)C2=O | -42% (active) | 31.2% | -73.4% (active) | -22.8% (active) | 142% | -25.5% (active) | 56.5% | 2.35% (active) | -10.3% (active) | 
N#CC1=C2NCCCNc3oc(nc3C#N)Cc3ccccc3CC(=N1)O2 | 93.9% | 99.5% | 105% | 72.9% | 106% | 87.4% | 77.3% | 30.4% | 84.1% | 
CC[C@H](CC[C@@H](C)[C@H]1CC[C@H]2[C@@H]3CC(=O)C4=CC(=O)/C(=C/c5ccc([N+](=O)[O-])cc5)C[C@]4(C)[C@H]3CC[C@]12C)C(C)C | 114% | 109% | 98.4% | 79.6% | 104% | 93.9% | 90.8% | 56.1% | 84.3% | 
O=S(=O)(NCCCNc1nccc(-c2[nH]c(-c3ccccc3)nc2-c2ccc(F)c(O)c2)n1)c1ccc(C(F)(F)F)cc1 | 18.8% | 69.7% | 67.7% | 91.4% | 95.7% | 58.7% | 40.5% |  | 17.2% | 
COc1ccccc1Cn1cc(C#N)c(N)c1C(=O)c1ccc(Br)cc1 | 98.6% | 85.2% | 92.1% | 78.1% | 108% | 96.6% | 80.6% | 91.4% | 85.4% | 
Clc1ccc2[nH]cc(-c3nn4cc(-c5cccnc5)nc4s3)c2c1 | 101% | 84.1% | 96.6% | 71.6% | 184% | 87.8% | 69.7% | 84.3% | 94.5% | 
CC1(C)C=Cc2cc(/C(N)=N/C(N)=N/c3nc4ccccc4s3)ccc2O1 | 110% | 30.7% | 52.4% | 64.9% | 113% | 88.7% | 65.3% | 46.3% | 61.8% | 
Cc1ccc(NC2=C(Cl)C(=O)c3nc(C)ccc3C2=O)c(C)c1 | 4.04% (active) | 49.1% | -69.1% (active) | -13% (active) | 126% | -24.7% (active) | 85.5% | 1.19% (active) | 1.38% (active) | 
CCCCc1nc2c(N)nc3ccccc3c2n1Cc1ccc(OC)cc1 | 71.6% | 58.5% | 71.5% | 40.2% | 68.3% | 76.9% | 52.2% | 60.2% | 36.8% | 
COc1cc(-c2nc(-c3ccccc3)[nH]c2-c2ccnc(NCCCNS(=O)(=O)c3ccc(C)cc3)n2)ccc1F | 104% | 74.5% | 89.3% | 78.6% | 123% | 84.6% | 105% | 56.9% | 45.1% | 
CNC(=O)c1cc(N2CCc3cc(NC(=O)Nc4ccc(N5CCOCC5)c(C(F)(F)F)c4)ccc32)ccn1 | 45.6% | 59.6% | 15% | 16.9% | 80.8% | 26.3% | 44.3% | 25.1% | 22.9% | 
O=C(Nc1ccc(N2CCOCC2)cc1)Nc1ccc2c(ccn2C(=O)c2cccc(F)c2)c1 | 77.2% | 73.9% | 74.2% | 102% | 86.9% | 61.8% | 42.3% | 82.4% | 83.6% | 
CC(=O)Nc1cc(N2CCOCC2)c2nc(NC(=O)c3[nH]c(C)c(Cl)c3Cl)sc2c1 | 83% | 85.1% | 49.8% | 57.9% | 112% | 49.3% | 93.1% | 74.2% | 65% | 
O=C(/C=C/c1ccccc1Cl)Nc1ncc(Cc2cc(Cl)ccc2Cl)s1 | 30.4% | 37.6% | 34.1% | 48.2% | 61.2% |  | 36.6% | 14% | 24% | -16.6% (active)
CC[C@]12CC(C(=O)OC)=C3Nc4ccccc4[C@@]34CCN(C14)[C@@H]1c3cc4c(cc3O[C@@H]1[C@H]2O)NC1=C(C(=O)OC)C[C@@]2(CC)C3N(CC[C@@]143)C[C@H]1O[C@H]12 (stereo partly specified) | 40.8% | 26.1% | 31.1% | 7.33% (active) | 6.66% (active) |  | 8.4% (active) | 12.6% | 14% | -46.1% (active)
CN1CC[C@@H]2[C@@]3(C)CC[C@H](O)C(C)(C)[C@@H]3CC[C@@]2(C)[C@]2(C)CC[C@@]3(CO)CCC(C)(C)C[C@@H]3C12 (stereo partly specified) | 102% | 100% | 91.9% | 68.2% | 117% |  | 84.1% | 76.2% | 75.4% | 97.1%
O=C1[C@@H]2Cc3c([nH]c4ccccc34)[C@@H](c3ccc(Cl)cc3)N2C(=O)CN1C1CCN(Cc2ccccc2)CC1 | 92.7% | 54.6% | 55% | 30.5% | 78.9% |  | 26.2% | 20.1% | 13.5% | 76.1%
